DAX1 inh-1 – inhibitors of DAX1 repression of SF-1 activated StAR promoter. inhibition, % at 6.8 µM. HEK293T StAR-luciferase reporter, SF-1/DAX-1 repression relief. hit rate 1.1% among 370,000;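 active = inhibition above the mean over all tested compounds plus 3 SD, cut at about 3.6% in these data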;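 note: higher inhibition means more luminescence from relief of DAX-1 repression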
hcDAF-12 act – activators of H. contortus DAF-12 nuclear receptor. HEK293 hcDAF-12 lit1-tk-luc reporter, luminescence; 0% DMSO, 100% Δ7-dafachronic acid. activation, % at 6.8 µM. hit rate 1.4% among 370,000;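 active = activation above the mean of all tested compounds plus 3 SD, cut at about 5.5% in these data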
ssDAF-12 act – activates DAF-12 receptor from parasite S. stercoralis. hit rate 1% among 370,000. activation, % at 6.8 µM. AID 652126. HEK293 ssDAF-12/GRIP1 lit1-tk-luc reporter, luminescence; % of 3 µM dafachronic acid response;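 active = activation above the mean over all tested compounds plus 3 SD, cut at about 0.9% in these data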
DAX1 inh-2 – inhibits human nuclear receptor DAX1; P51843; HEK293 Gal4-DAX1 luciferase reporter, luminescence; hit rate 0.99% among 340,000; inhibition, % at 6.75 µM; AID 504766;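 active = inhibition above the mean over all tested compounds plus 3 SD, cut at about 4.2% in these data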;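 note: inhibition shows as a rise in luminescence from relieved DAX1 repression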
Target sequence (P51843 207-470 limits assumed): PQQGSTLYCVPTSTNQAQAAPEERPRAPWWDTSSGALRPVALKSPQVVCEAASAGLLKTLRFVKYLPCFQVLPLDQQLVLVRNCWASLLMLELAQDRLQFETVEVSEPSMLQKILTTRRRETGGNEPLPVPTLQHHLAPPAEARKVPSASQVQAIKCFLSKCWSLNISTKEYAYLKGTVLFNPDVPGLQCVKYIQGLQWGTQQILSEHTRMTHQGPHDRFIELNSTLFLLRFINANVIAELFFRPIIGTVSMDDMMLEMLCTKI
hgDAF-12 ag – activates the H. glycines DAF-12 receptor ligand-binding domain. HEK293 GAL4-hgDAF12 UAS-luciferase reporter, agonist luminescence; normalized to butyrate control. activation, % at 6.8 µM. hit rate 1.8% among 370,000;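 active = activation above a cutoff set at the mean of all screened compounds plus 3 SD, cut at about 10% in these data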
DAX1 inh confirm – NR0B1 (human) inhibition, confirmation; HEK293T StAR-promoter luciferase reporter, SF-1/DAX-1 repression; hit rate 87% among 2,400; inhibition, % at 6.8 µM; shares compounds with DAX1 inh-1;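 active = inhibition above the average of every tested compound plus 3 SD, cut at about 3.8% in these data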;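 note: active compounds raise luminescence by relieving repression of the StAR reporter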
Target sequence (P51843 whole entry, looked up): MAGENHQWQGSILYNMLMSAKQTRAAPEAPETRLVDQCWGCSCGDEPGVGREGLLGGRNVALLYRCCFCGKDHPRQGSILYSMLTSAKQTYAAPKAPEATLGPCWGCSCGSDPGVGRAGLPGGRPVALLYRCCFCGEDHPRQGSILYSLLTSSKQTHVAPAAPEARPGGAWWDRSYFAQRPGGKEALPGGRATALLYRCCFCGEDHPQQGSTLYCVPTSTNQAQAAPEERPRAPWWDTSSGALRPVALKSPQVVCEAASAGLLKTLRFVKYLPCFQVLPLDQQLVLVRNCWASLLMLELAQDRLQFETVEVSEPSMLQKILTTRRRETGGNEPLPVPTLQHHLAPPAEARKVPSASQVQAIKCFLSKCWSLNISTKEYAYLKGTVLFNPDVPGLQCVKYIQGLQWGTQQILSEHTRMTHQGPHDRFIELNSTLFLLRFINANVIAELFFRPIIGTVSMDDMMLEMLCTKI
SF1 AF2mut Luc – nonselective inhibitor or artifact in SF-1 mutant DAX1 counter-screen; shares compounds with DAX1 inh-1; HEK293 StAR-luciferase, SF-1 AF2 mutant, luminescence; inhibition, % at 6.8 µM; hit rate 78% among 2,400; AID 652136;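 active = inhibition above the mean of all tested compounds plus 3 SD, cut at about 3% in these data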
LXR ag – activates human LXR-beta, counter-screen for hcDAF-12 agonists; activation, % at 6.8 µM; shares compounds with hcDAF-12 act; AID 743027; 3,400 tested, under 10 active; HEK293 Gal4-LXR tk-luc reporter, luminescence, 24 h; normalized: DMSO 0%, positive control 100%;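 active = mean percent activation of the reporter above a cutoff set as the average over tested compounds plus their standard deviation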
hcDAF12 ag – confirmation of H. contortus DAF-12 agonists; shares compounds with hcDAF-12 act; HEK293 hcDAF-12 lit1-tk-luc reporter, luminescence; % of Δ7-dafachronic acid response; activation, % at 6.8 µM; hit rate 61% among 3,400;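 active = mean activation across triplicate tests above the threshold derived from the earlier primary screen, cut at about 5.5% in these data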
hgDAF12 ag – hgDAF-12 agonism, confirmation assay; AID 743050; shares compounds with hgDAF-12 ag; activation, % at 6.8 µM; hit rate 80% among 3,300; HEK293 GAL4-hgDAF12 luciferase reporter, agonist mode; percent of butyrate response;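 active = mean activation over triplicate wells above the hit cutoff derived from the earlier primary screen, cut at about 11% in these data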
LXRb DAF12 ctr – counter-screen for DAF-12 agonists: agonists of human LXR-beta; shares compounds with hgDAF-12 ag; HEK293 Gal4-LXR luciferase reporter, 24 h; activation, % at 6.8 µM; 3,300 tested, under 10 active; AID 743051;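 active = mean activation of the triplicate above a set limit carried over from the primary screen, none filed active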
Numbers stand for hits; – = inactive; · = no result given. Compounds with a hit are over-represented: about 4.1% of the library has one in this group of screens.

SMILES | DAX1 inh-1 | hcDAF-12 act | ssDAF-12 act | DAX1 inh-2 | hgDAF-12 ag | DAX1 inh confirm | SF1 AF2mut Luc | LXR ag | hcDAF12 ag | hgDAF12 ag | LXRb DAF12 ctr
COc1ccc(CNC2CCC23CCC(C)CC3)cc1 (centres undefined) | · | – | – | · | – | · | · | · | · | · | ·
c1ccc2sc(-n3cc(C4CCCCC4)nn3)nc2c1 | 9.2 | 6.6 | 1.3 | · | 26 | 15 | 8.7 | – | 5.9 | 25 | –
N#Cc1ccc(-c2nc3c4ccccc4ccn3c2CC2CCCCC2)cc1 | – | – | – | · | – | · | · | · | · | · | ·
Cn1c(N=NC(=O)c2ccccc2)c(O)c2ccccc21 | 5.8 | 13 | 2.1 | – | 21 | 15 | 5.7 | – | 5.9 | 16 | –
C1=C(c2cn(-c3nc4ccccc4s3)nn2)CCCC1 | 11 | 12 | – | · | 20 | 12 | 5.8 | – | 8.5 | 20 | –
COc1cccc(CNS(=O)(=O)c2cc3c(cc2Br)CC(C)N3C(C)=O)c1 (centres undefined) | – | – | – | · | – | · | · | · | · | · | ·
COC(=O)[C@]12C[C@H](CC(=O)NCCc3ccccc3OC)C(=O)N(Cc3cccc4ccccc34)C1=C[C@H](C(C)C)O[C@@H]2C1CC1 | – | – | – | · | – | · | · | · | · | · | ·
Brc1ccc(-c2nnc(-c3ccc4c(c3)OCO4)o2)o1 | – | – | – | – | – | · | · | · | · | · | ·
c1ccc(-c2nc(-c3nccc4ccccc34)oc2-c2ccccc2)cc1 | 4.8 | 15 | 3.0 | 5.0 | 18 | 4.8 | – | – | 5.7 | 19 | –
CC(=O)c1ccc(NC(=O)c2ccc(C)c(Br)c2)cc1 | 4.9 | 5.7 | – | – | 16 | 12 | 9.4 | · | · | 18 | –
COc1ccc(S(=O)(=O)NCc2ccncc2)cc1NC(=O)c1ccccc1 | – | – | – | – | – | · | · | · | · | · | ·
Cc1noc(C)c1C(=O)Nc1nc2ccc(F)cc2s1 | 8.9 | 7.0 | – | – | 14 | 9.8 | 5.3 | – | 5.8 | 14 | –
CN(C)c1ccc(CNc2nc3ccccc3n2C)cc1 | 4.8 | – | – | – | 15 | 8.6 | 6.9 | · | · | 17 | –
COc1ccc(CCN(Cc2cccs2)S(=O)(=O)c2ccc(F)cc2)cc1OC | – | – | – | · | – | · | · | · | · | · | ·
COC(=O)C12C=C3CC(c4ccc(C)s4)=C3C(=O)N1Cc1[nH]c3ccccc3c1C2 (centres undefined) | – | – | – | · | – | · | · | · | · | · | ·
Cc1ccc2nc(-c3ccc(NC(=O)CNC4CC4)cc3)sc2c1 | 5.7 | – | 2.4 | – | 21 | 14 | 7.0 | · | · | 15 | –
Cc1ccc(-c2cnc3c(Cl)c(C)nn3c2)cc1 | 6.6 | – | – | – | 24 | – | – | · | · | 18 | –
O=C(N/N=C/c1cccc(O)c1)c1ccc2c(c1)OCCO2 | 19 | 13 | 1.1 | – | 18 | 17 | 9.4 | – | 8.5 | 18 | –
COc1ccc(-c2nc(-c3ccc(Br)o3)no2)cc1 | 7.3 | – | 1.3 | – | 17 | 14 | 3.5 | · | · | 16 | –
Cc1ccc2nc(-c3ccc(NC(=O)COC(=O)c4ccc(=O)[nH]c4)cc3)sc2c1 | 8.4 | 11 | 1.2 | – | 22 | 14 | 8.5 | – | 11 | 23 | –
c1ccc(N=NC2=NN(c3ccccc3)CS2)cc1 | 6.5 | 16 | 1.7 | – | 16 | 7.0 | 3.4 | – | 8.3 | 12 | –
Cc1ccc2nc(-c3ccc(NC(=O)CN4C(=O)c5ccccc5C4=O)cc3)sc2c1 | 5.4 | 14 | 2.2 | – | 19 | 15 | 7.4 | – | 8.3 | 16 | –
Cc1ccc(S(=O)(=O)CCC(=O)Nc2ccc3nc(C)sc3c2)cc1 | – | – | – | – | – | · | · | · | · | · | ·
O=C(Nc1nc2ccccc2s1)c1ccc(F)cc1 | 4.7 | 7.8 | 1.8 | – | 16 | 8.0 | 4.3 | – | 8.8 | 20 | –
O=C(NCc1ccc(C(=O)N2CCOCC2)cc1)c1cccc(Br)c1 | – | – | – | · | – | · | · | · | · | · | ·
SMILES | DAX1 inh-1 | hcDAF-12 act | ssDAF-12 act | DAX1 inh-2 | hgDAF-12 ag | DAX1 inh confirm | SF1 AF2mut Luc | LXR ag | hcDAF12 ag | hgDAF12 ag | LXRb DAF12 ctr
Cc1ccccc1-c1ccc2c(c1)[C@@H]1C[C@H](N(C)S(=O)(=O)c3ccc(Cl)cc3)[C@H]([C@H](C)O)CN1CC2 | – | – | – | · | – | · | · | · | · | · | ·
CC(NC(=O)c1cc(COc2ccccc2)on1)c1nccs1 (centres undefined) | 7.3 | 7.9 | – | – | 20 | 8.3 | 5.2 | – | 6.0 | 19 | –
Cc1ccc(-c2cnc3cc(C)nn3c2)cc1 | 9.7 | 5.9 | – | – | 18 | 11 | 5.2 | · | · | 12 | –
COc1ccccc1C(=O)CSc1nnc(-c2ccncc2)n1-c1ccc(Cl)cc1 | – | – | – | · | – | · | · | · | · | · | ·
Cc1ccc(C(=O)Nc2ccc3nccnc3c2)cc1 | 5.3 | 9.0 | – | – | 13 | 17 | 8.3 | – | 7.7 | 16 | –
Nc1nc2c(ncn2[C@@H]2O[C@H](C(=O)NCC(F)(F)F)[C@@H](O)[C@H]2O)c(=O)[nH]1 | – | – | – | · | – | · | · | · | · | · | ·
COC(=O)C1=C(C)N(Cc2cccc(C(F)(F)F)c2)C(=NCc2ccc(C(F)(F)F)cc2)NC1c1cccc(C(F)(F)F)c1 (centres undefined) | – | – | – | · | – | · | · | · | · | · | ·
O=C1N/C(=N/O)S/C1=C/c1cccnc1 | – | – | – | – | – | · | · | · | · | · | ·
O=C(N/N=C/c1ccccc1[N+](=O)[O-])c1ccc2c(c1)OCCO2 | 5.6 | 6.2 | – | – | 24 | 11 | 4.8 | · | · | 15 | –
COCCCNc1ccn2nc(-c3cccc(Cl)c3)cc2n1 | 5.3 | 8.5 | – | · | 21 | 13 | 4.8 | – | 9.2 | 21 | –
CCOC1=C/C(=C/c2c(N)n3nc(-c4ccccc4)sc3nc2=O)C=CC1=O | – | – | – | · | – | · | · | · | · | · | ·
Cc1cc(NC(=O)c2ccc3nccnc3c2)ccc1Br | 5.6 | – | – | – | 16 | 7.6 | 4.7 | · | · | 15 | –
O=C(Nc1ccc2c(c1)CCC2)c1ccccc1Br | 6.8 | 7.2 | – | 7.6 | 18 | 14 | 6.6 | – | – | 17 | –
COc1ccc(Nc2cnn(-c3nc4ccccc4s3)c(=O)c2Cl)cc1 | – | – | – | – | – | · | · | · | · | · | ·
Cc1ccc2nc(-c3ccc(NC(=O)CSc4nc(N)cc(=O)[nH]4)cc3)sc2c1 | 4.8 | – | – | 4.5 | 25 | 7.3 | 4.0 | · | · | 18 | –
